Laboratory results from the supplement of paper PMC6555819.

What was measured:
Experiment in all cases: PBM binding z-score (relative to random genomic background probes); higher = stronger binding; sequences stand for … in GC…GCGATTGACAGCGTAGAATGAAGG
[1] = system: FXR:RXRa (NR concentration 270 nM, RXRa partner concentration 90 nM)
Outline: (§1)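 Antibodies against each partner of ligand-free nuclear receptor dimers (one per run) detected binding on custom Agilent 4×180K protein-binding microarrays after 1 h incubation. The double-stranded probes had 34-nt variable regions carrying direct-repeat seeds, single-nucleotide variants, half-site ablations and random human genomic background sequences. Binding z-scores, from regression-normalized fluorescence, use the random background probes as reference.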

[2] = system: LXRa:RXRa (NR concentration 270 nM, RXRa partner concentration 90 nM)
Outline: as §1

[3] = system: LXRa homodimer (NR concentration 270 nM)
Outline: as §1

[4] = system: LXRb:RXRa (NR concentration 270 nM, RXRa partner concentration 90 nM)
Outline: as §1

[5] = system: LXRb homodimer (NR concentration 270 nM)
Outline: as §1

[6] = system: PPARa:RXRa (NR concentration 270 nM, RXRa partner concentration 90 nM)
Outline: as §1

[7] = system: PPARg:RXRa (NR concentration 180 nM, RXRa partner concentration 90 nM)
Outline: as §1

[8] = system: PPARg:RXRa 270nM:90nM, anti-RXR (NR concentration 270 nM, RXRa partner concentration 90 nM)
Outline: as §1

[9] = system: PPARg:RXRa 30nM:10nM, anti-RXR (NR concentration 30 nM, RXRa partner concentration 10 nM)
Outline: as §1

[10] = system: PPARg:RXRa 90nM:30nM, anti-RXR (NR concentration 90 nM, RXRa partner concentration 30 nM)
Outline: as §1

[11] = system: PPARg:RXRa DBDmut IVT, anti-RXR (DBD mutation: RXRa K156A/R161A, NR concentration 270 nM, RXRa partner concentration 90 nM)
Outline: as §1

[12] = system: PPARg:RXRa IVT, anti-PPARg (NR concentration 270 nM, RXRa partner concentration 90 nM)
Outline: as §1

[13] = system: PPARg DBDmut:RXRa IVT, anti-PPARg (DBD mutation: PPARg1 K132A/R137A, NR concentration 270 nM, RXRa partner concentration 90 nM)
Outline: as §1

[14] = system: PPARg DBDmut IVT, anti-PPARg (DBD mutation: PPARg1 K132A/R137A, NR concentration 270 nM)
Outline: as §1

[15] = system: PPARg homodimer (NR concentration 180 nM)
Outline: as §1

[16] = system: PXR:RXRa (NR concentration 270 nM, RXRa partner concentration 90 nM)
Outline: as §1

[17] = system: PXR homodimer (NR concentration 270 nM)
Outline: as §1

[18] = system: RARa:RXR (NR concentration 270 nM, RXRa partner concentration 90 nM)
Outline: as §1

[19] = system: RARa homodimer (NR concentration 270 nM)
Outline: as §1

[20] = system: RARb:RXRa (NR concentration 270 nM, RXRa partner concentration 90 nM)
Outline: as §1

Sequence | PBM binding z-score [1] | PBM binding z-score [2] | PBM binding z-score [3] | PBM binding z-score [4] | PBM binding z-score [5] | PBM binding z-score [6] | PBM binding z-score [7] | PBM binding z-score [8] | PBM binding z-score [9] | PBM binding z-score [10] | PBM binding z-score [11] | PBM binding z-score [12] | PBM binding z-score [13] | PBM binding z-score [14] | PBM binding z-score [15] | PBM binding z-score [16] | PBM binding z-score [17] | PBM binding z-score [18] | PBM binding z-score [19] | PBM binding z-score [20]
ACTACCAGGCCAAGGGTCACTCAAGATTAGTCCG | 2.84 | 3.11 | 0.63 | 3.41 | 0.443 | 5.06 | 8.68 | 7.51 | 6.65 | 7.73 | 1.41 | 4.54 | 0.921 | -0.0701 | 2.3 | 3.38 | 0.474 | 4.11 | 1.31 | 3.78
GCGACTGTGGCATCAGCAGGTTACCATAACTTAA | -0.475 | -0.391 | -0.237 | -0.0453 | -0.969 | 0.0749 | 0.0982 | -0.457 | -0.399 | -0.487 | 0.287 | 0.27 | -0.703 | -1.08 | -0.566 | -0.281 | -0.227 | 0.0331 | -0.798 | 0.00959
TCATATAGGTAAAGGCTAGGTGAAAGTCCGATCT | 1.01 | 0.707 | -0.194 | 0.441 | -0.41 | 1.71 | 1.18 | 2.39 | 3.57 | 2.98 | 3.97 | 3.25 | 0.56 | 1.28 | 0.619 | 0.508 | 0.058 | 1.09 | 1.15 | 0.844
CAAACTAGGTCATAGAGGTCAAAGTCCGTGCGTA | 7.25 | 6.71 | 8.36 | 6.15 | 2.33 | 6.49 | 9.13 | 7.74 | 6.17 | 7.92 | 8.2 | 8.54 | 1.02 | 1.45 | 5.21 | 6.75 | 12.4 | 6.77 | 2.28 | 5.12
CCTATTTGGTCAAGGTCACACACGCTATAGGTAC | 4.34 | 4.04 | 2.64 | 4.09 | 1.47 | 4.33 | 3.07 | 3.58 | 1.55 | 2.5 | 2.33 | 3.67 | 1.27 | 1.25 | 3.05 | 4.1 | 2.06 | 4.39 | 2.51 | 4.3
CAAACTAGGTCAAGGTCAAAGTGGGTTTGTGCCA | 6.71 | 5.42 | 3.68 | 4.73 | 1.29 | 6.04 | 9.42 | 7.89 | 6.5 | 8.27 | 8.63 | 8.56 | 2.16 | 1.39 | 3.95 | 5.56 | 2.52 | 5.18 | 1.68 | 5.14
GCTTACGGGTCAAACGTTATAGCATGAATAGAAT | 6.35 | 4.13 | -0.166 | 4.02 | 0.282 | 5.72 | 6.02 | 6.15 | 2.96 | 5.31 | 4.87 | 4.1 | 1.95 | 1.38 | 1.25 | 3.37 | -0.15 | 4.41 | 0.0211 | 3.76
GCTAGTTGGTCAGTAAAAGGTCACACAGCGGTCG | 3.2 | 4.47 | 4.65 | 4.17 | 0.715 | 4.62 | 2.84 | 4.58 | 2.15 | 4.37 | 1.19 | 2.6 | -0.374 | -0.109 | 8.6 | 5.42 | 1.17 | 6.43 | 4.55 | 4.32
TCATATAGGTAAACAGTTGAAAGTCCGTAAGTTA | 1.56 | 1.2 | 0.508 | 1.15 | 0.267 | 1.76 | 1.53 | 2.91 | 3.95 | 3.49 | 4.45 | 3.32 | 1.41 | 0.905 | 1.35 | 1.03 | 0.634 | 1.35 | 1.47 | 0.681
ATATGTAGGTTAGCTGGGCTCATTCAGACTAGGC | -0.0917 | -0.146 | -0.339 | -0.294 | -0.171 | 1.98 | 2.71 | 2.34 | 0.752 | 1.5 | 6.55 | 5.57 | 1.42 | 1.63 | 0.611 | -0.0149 | -0.367 | 0.11 | 0.493 | 0.456
GATACAGGGTCAAGGCAAGAGTACGCGTATTGAT | 6.93 | 4.47 | 0.251 | 3.95 | 0.189 | 6.03 | 6.09 | 5.4 | 2.18 | 4.16 | 2.89 | 4.14 | 1.59 | 0.74 | 2.69 | 3.78 | 0.428 | 4.61 | 1.12 | 4.62
ATATGTAGGCTATCGGGTCATTCAGTTTGCGCAT | 1.71 | 1.58 | 0.22 | 1.95 | 0.313 | 3.69 | 4.12 | 3.83 | 1.92 | 3.21 | 5.77 | 5.5 | 1.43 | 1.46 | 1.08 | 2.87 | 6.85 | 2.54 | 0.357 | 1.72
GCGACTGGGGCAAAGCAGGTTACCATCAGGTTGG | 0.219 | 0.0244 | -0.624 | 0.0908 | -1.13 | 1.24 | 0.987 | 1.13 | -0.557 | 0.405 | 3.88 | 3.6 | -0.221 | -0.906 | 0.147 | 0.343 | -0.136 | 0.899 | -1.19 | 0.889
CAAACTAGGTCACCGGAAGGCCAAAGTCCGCATG | 4.53 | 3.53 | 0.418 | 2.46 | 0.121 | 5.08 | 8.65 | 7.5 | 4.66 | 7.3 | 8.65 | 8.96 | 1.86 | 0.375 | 2.09 | 2.85 | -0.0574 | 3.4 | 0.162 | 4.54
GCGACTGGGGGATCAGCAGGTTACCATAACTTAA | 0.383 | 0.523 | 0.0867 | 2.54 | 5.33 | 1.5 | 0.824 | 1.73 | 0.24 | 1.15 | 0.873 | 2.43 | 3.69 | 4.01 | 0.749 | 1.15 | 0.388 | 1.31 | -0.462 | 0.688
ATATGTACGTTACATCCGGGTCATTCAGGCTATG | 1.77 | 1.94 | 1.06 | 2.44 | 0.756 | 2.53 | 1.39 | 1.41 | 0.502 | 1.35 | 1.16 | 1.97 | 2.06 | 2.28 | 1.34 | 3.1 | 3.05 | 3.04 | 0.866 | 1.56
CCTCGGAGGACAGATGGTCAGAGCTGTCCGCTTT | -0.143 | -0.35 | -0.187 | -0.927 | -0.896 | -0.597 | -0.644 | -0.669 | -1.17 | -0.907 | -0.386 | -0.558 | -1 | -1.4 | 0.238 | -0.384 | -0.503 | -0.309 | -0.685 | 0.479
ACTAGGAGGCCAAGTTTGGGTCACTCAAACAAAG | 0.516 | 0.308 | -0.0463 | 0.967 | -0.287 | 1.36 | 0.296 | 0.511 | -0.488 | -0.0404 | 1.22 | 1.95 | -0.886 | -1.06 | 1.15 | 1.22 | 0.347 | 1.83 | 0.176 | 2.43
